The values that follow come from the supplement of paper PMC6522484.

Each structure is given as a SMILES string. ± gives the standard deviation of the averaged measurements.

The test deals with SW480. The experiment in a line: TCF/Wnt firefly luciferase reporter signal relative to plate median (fraction of plate median); higher = higher Wnt reporter signal. As to conditions: 5 µM; treatment time 24 h; reporter: 7TFP. The essentials: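 Colorectal cancer cell lines stably carrying lentiviral TCF/Wnt firefly luciferase reporters (7TFP or TCF4/Wnt) were plated in 384-well plates and, 24 h later, given library compounds at a final 5 µM for 24 h. Firefly luciferase or CellTiterGlo luminescence was read on parallel plates with a Tecan F500 reader. Each well's signal was normalised to the plate median in webcellHTS2 (additive, without log transformation). Values are the mean of two independent replicates.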
As to `CC(=O)OCC(=O)[C@@]1(O)CC[C@H]2[C@@H]3CCC4=CC(=O)C=C[C@]4(C)[C@H]3[C@@H](O)C[C@@]21C`, the “TCF/Wnt firefly luciferase reporter signal” value was 1.11 ± 0.092.
Take `Cc1cccc(C(=O)O)c1O`: the “TCF/Wnt firefly luciferase reporter signal” value came to 0.922 ± 0.059.
For the compound `COCCCOc1cc(C[C@@H](C[C@H](NC(=O)OC(C)(C)C)[C@@H]2C[C@@H](C(C)C)C(=O)O2)C(C)C)ccc1OC` [Borrelidin derivative (C30H49NO7)], the “TCF/Wnt firefly luciferase reporter signal” value worked out at 0.9975 ± 0.0035.
The figure for `CCCCCCCCCCCCC[N+](C)(C)Cc1ccccc1` is 0.562 ± 0.074.
`CC(C)C[C@H](NC(=O)[C@@H]1CCCN1)C(=O)N1CCNC(=O)C1=O` [Prolyl-leucyl-diketopiperazine]: the “TCF/Wnt firefly luciferase reporter signal” value came to 1.025 ± 0.0071.
As to `CS(C)(=O)=O`, the “TCF/Wnt firefly luciferase reporter signal” value was determined as 1.05 ± 0.064.
For `CC(=O)Nc1cc2nc3ccccc3oc-2cc1=O` [N-Acetylquestiomycin A], the “TCF/Wnt firefly luciferase reporter signal” value amounted to 1.145 ± 0.0071.
As to `NS(=O)(=O)c1cc2c(cc1Cl)NC(C(Cl)Cl)NS2(=O)=O` (stereo not given), the “TCF/Wnt firefly luciferase reporter signal” value was determined as 0.991 ± 0.013.
As to `C=CC[C@@H]1/C=C(\C)C[C@H](C)C[C@H](OC)[C@H]2O[C@@](O)(C(=O)C(=O)N3CCCC[C@H]3C(=O)O[C@H](/C(C)=C/[C@@H]3CC[C@@H](O)[C@H](OC)C3)[C@H](C)[C@@H](O)CC1=O)[C@H](C)C[C@@H]2OC`, the “TCF/Wnt firefly luciferase reporter signal” value worked out at 0.98 ± 0.0057.
As to `CCCCC[C@H](CC(=O)NO)C(=O)N[C@H](C(=O)N1CCC[C@H]1CO)C(C)C`, the “TCF/Wnt firefly luciferase reporter signal” value was 1.16 ± 0.035.
With `CC(C)c1nc(N(C)S(C)(=O)=O)nc(-c2ccc(F)cc2)c1/C=C/[C@@H](O)C[C@@H](O)CC(=O)O` the figure was 0.913 ± 0.15.
As for `COc1ccc(-c2cc(=O)c3c(OC)c(OC)c(OC)c(OC)c3o2)cc1OC`, the “TCF/Wnt firefly luciferase reporter signal” value turned out to be 0.992 ± 0.011.
With `CC(C)(C)NC[C@H](O)COc1nsnc1N1CCOCC1` the figure was 1.04 ± 0.042; with `C=C1CCC(C2CC(=O)OC2=O)C(=O)CCC2C1CC2(C)C` (stereo not given), 0.901 ± 0.018.
`C[C@@H]1C[C@H]2O[C@@H]2/C=C\C=C\C(=O)Cc2c(Cl)c(O)cc(O)c2C(=O)O1` [Radicicol]: the “TCF/Wnt firefly luciferase reporter signal” value is 0.785 ± 0.035.
With `Cc1ccc(Cl)c(Nc2ccccc2C(=O)O)c1Cl` the figure was 1.05 ± 0.064; with `O=C1NS(=O)(=O)c2ccccc21`, 0.96 ± 0.14.
As to `COc1cc2c(cc1OC)Cc1cc(OC)c(OC)cc1Cc1cc(OC)c(OC)cc1C2`, the “TCF/Wnt firefly luciferase reporter signal” value turned out to be 0.865 ± 0.045.
With `Clc1ccc(C(c2ccccc2Cl)C(Cl)Cl)cc1` (stereo not given) the figure was 1.03 ± 0.17; with `COC[C@H]1O[C@@H](OC2OC[C@@H]3O[C@]4(O[C@H]3[C@H]2OC(=O)C(C)C)O[C@H](C)[C@@](O)(C(C)=O)[C@@H]2OCO[C@H]24)[C@@H](OC)[C@@H](O)[C@@H]1O[C@@H]1O[C@H](C)[C@H](OC)[C@H](O[C@H]2C[C@@]3(C)OC4(C[C@@H](O)[C@H](O[C@H]5C[C@@H](O)[C@H](OC(=O)c6c(C)c(Cl)c(O)c(Cl)c6OC)[C@@H](C)O5)[C@@H](C)O4)O[C@@H]3[C@@H](C)O2)[C@H]1O` (stereo not given in full) [Avilamycin A], 1.03 ± 0.078; with `C[C@H](CCC(=O)O)[C@H]1CC[C@H]2[C@@H]3[C@H](O)C[C@@H]4C[C@H](O)CC[C@]4(C)[C@H]3C[C@H](O)[C@]12C`, 1.07 ± 0.035.
In the case of `COc1cccc2c1C(=O)c1c(O)c3c(c(O)c1C2=O)CC(O)(C(C)O)CC3OC1CC(NC=O)C(O)C(C)O1` (stereo not given) [Baumycin C2], the “TCF/Wnt firefly luciferase reporter signal” value is 1.05 ± 0.014.
`COc1cc2nc(N3CCN(C(=O)C4CCCO4)CC3)nc(N)c2cc1OC` (stereo not given): the “TCF/Wnt firefly luciferase reporter signal” value is 1 ± 0.039.
With `CC(=O)O[C@H]1CC[C@@]2(C)[C@H](CC[C@@H]3[C@@H]2CC[C@]2(C)[C@@H]4[C@H](C[C@@H]32)O[C@]2(CC[C@@H](C)CO2)[C@H]4C)C1`, the “TCF/Wnt firefly luciferase reporter signal” value amounted to 0.941 ± 0.083.
As for `OC[C@H]1O[C@@H](Oc2ccc(O)cc2)[C@H](O)[C@@H](O)[C@@H]1O`, the “TCF/Wnt firefly luciferase reporter signal” value is 0.975 ± 0.033.
Regarding `CC(C(=O)O)c1ccc(-c2ccccc2)c(F)c1` (stereo not given), the “TCF/Wnt firefly luciferase reporter signal” value worked out at 1.02 ± 0.035.
Consider `CC1=CCCC(C)=CCC(C)(C)C=CC1` [HUMULENE (alpha)], for which the “TCF/Wnt firefly luciferase reporter signal” value is 1.15 ± 0.13.
Consider `O=C1c2ccccc2C(=O)c2c(Cl)cccc21` [Chloro-Anthraquinone], for which the “TCF/Wnt firefly luciferase reporter signal” value was 0.944 ± 0.14.
For the compound `OC1(c2ccc(Cl)c(C(F)(F)F)c2)CCN(CCCC(c2ccc(F)cc2)c2ccc(F)cc2)CC1`, the “TCF/Wnt firefly luciferase reporter signal” value was 0.931 ± 0.092.
On to `O=c1c(O)c(-c2ccccc2)oc2ccccc12`, for which the “TCF/Wnt firefly luciferase reporter signal” value is 0.977 ± 0.1.
On to `CCN(CC)CCNC(=O)c1cc(Cl)c(N)cc1OC`, for which the “TCF/Wnt firefly luciferase reporter signal” value amounted to 1 ± 0.069.
`CC1(C)OC(=O)NC1=O`: the “TCF/Wnt firefly luciferase reporter signal” value was determined as 0.932 ± 0.14.
The figure for `S=P(N1CC1)(N1CC1)N1CC1` is 0.93 ± 0.021.
As to `CN[C@@H]1[C@H](O)[C@H](NC)[C@H]2O[C@@]3(O)C(=O)C[C@@H](C)O[C@H]3O[C@@H]2[C@H]1O`, the “TCF/Wnt firefly luciferase reporter signal” value is 1.09 ± 0.13.
Turning to `COc1ccc(CN(CCN(C)C)c2ncccn2)cc1`, the “TCF/Wnt firefly luciferase reporter signal” value amounted to 0.931 ± 0.021.
Consider `NC(=O)c1cc[n+](CC2=C(C(=O)O)N3C(=O)[C@@H](NC(=O)[C@@H](c4ccccc4)S(=O)(=O)[O-])[C@H]3SC2)cc1`, for which the “TCF/Wnt firefly luciferase reporter signal” value is 0.9605 ± 0.0078.
With `CC1(C)S[C@@H]2[C@H](NC(=O)[C@H](NC(=O)N3CCNC3=O)c3ccccc3)C(=O)N2[C@H]1C(=O)O`, the “TCF/Wnt firefly luciferase reporter signal” value amounted to 0.919 ± 0.053.
For `COc1ccccc1OCC(O)CN1CCN(CC(=O)Nc2c(C)cccc2C)CC1` (stereo not given), the “TCF/Wnt firefly luciferase reporter signal” value was 0.881 ± 0.0092.
Turning to `COc1c2ccoc2nc2c(OC)c(OCC(O)C(C)(C)O)ccc12` (stereo not given), the “TCF/Wnt firefly luciferase reporter signal” value was 1.02 ± 0.057.
As to `Cc1c(NC(C)C)c(=O)n(-c2ccccc2)n1C`, the “TCF/Wnt firefly luciferase reporter signal” value is 0.942 ± 0.0014.
